Results taken from PubChem BioAssay.
Values without a mark were called inactive. The source made the active and inactive calls.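 Rule for the calls, unless noted: active = mean inhibition above 46.5%, the solvent-only control mean plus 3 SD; inactive = the rest.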

Key:
[1] = system: transactivating tegument protein VP16 (Human herpesvirus 1); experiment: VP16 transactivation reporter inhibitors, counter-screen for SRC2 inhibitor project, cell-based, luminescence, single concentration (AID 652007; in the data active = inhibition above about 36%); conditions: cell-based VP16 transactivation luciferase reporter, at 8.9 µM, hits give high values
[2] = target: Nuclear receptor coactivator 2 (Homo sapiens) (UniProt Q15596); experiment: SRC2 coactivator transcriptional activity inhibitors, confirmation, cell-based, luminescence, HEK293, triplicate (AID 652008); conditions: HEK293 GAL4-SRC2 luciferase reporter, at 8.9 µM, hits give high values;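 note: 0% = DMSO-treated cells and 100% = Gossypol at 36 µM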
Sequence of Nuclear receptor coactivator 2 (Homo sapiens) (Q15596 whole entry, looked up, the tested form may be a part): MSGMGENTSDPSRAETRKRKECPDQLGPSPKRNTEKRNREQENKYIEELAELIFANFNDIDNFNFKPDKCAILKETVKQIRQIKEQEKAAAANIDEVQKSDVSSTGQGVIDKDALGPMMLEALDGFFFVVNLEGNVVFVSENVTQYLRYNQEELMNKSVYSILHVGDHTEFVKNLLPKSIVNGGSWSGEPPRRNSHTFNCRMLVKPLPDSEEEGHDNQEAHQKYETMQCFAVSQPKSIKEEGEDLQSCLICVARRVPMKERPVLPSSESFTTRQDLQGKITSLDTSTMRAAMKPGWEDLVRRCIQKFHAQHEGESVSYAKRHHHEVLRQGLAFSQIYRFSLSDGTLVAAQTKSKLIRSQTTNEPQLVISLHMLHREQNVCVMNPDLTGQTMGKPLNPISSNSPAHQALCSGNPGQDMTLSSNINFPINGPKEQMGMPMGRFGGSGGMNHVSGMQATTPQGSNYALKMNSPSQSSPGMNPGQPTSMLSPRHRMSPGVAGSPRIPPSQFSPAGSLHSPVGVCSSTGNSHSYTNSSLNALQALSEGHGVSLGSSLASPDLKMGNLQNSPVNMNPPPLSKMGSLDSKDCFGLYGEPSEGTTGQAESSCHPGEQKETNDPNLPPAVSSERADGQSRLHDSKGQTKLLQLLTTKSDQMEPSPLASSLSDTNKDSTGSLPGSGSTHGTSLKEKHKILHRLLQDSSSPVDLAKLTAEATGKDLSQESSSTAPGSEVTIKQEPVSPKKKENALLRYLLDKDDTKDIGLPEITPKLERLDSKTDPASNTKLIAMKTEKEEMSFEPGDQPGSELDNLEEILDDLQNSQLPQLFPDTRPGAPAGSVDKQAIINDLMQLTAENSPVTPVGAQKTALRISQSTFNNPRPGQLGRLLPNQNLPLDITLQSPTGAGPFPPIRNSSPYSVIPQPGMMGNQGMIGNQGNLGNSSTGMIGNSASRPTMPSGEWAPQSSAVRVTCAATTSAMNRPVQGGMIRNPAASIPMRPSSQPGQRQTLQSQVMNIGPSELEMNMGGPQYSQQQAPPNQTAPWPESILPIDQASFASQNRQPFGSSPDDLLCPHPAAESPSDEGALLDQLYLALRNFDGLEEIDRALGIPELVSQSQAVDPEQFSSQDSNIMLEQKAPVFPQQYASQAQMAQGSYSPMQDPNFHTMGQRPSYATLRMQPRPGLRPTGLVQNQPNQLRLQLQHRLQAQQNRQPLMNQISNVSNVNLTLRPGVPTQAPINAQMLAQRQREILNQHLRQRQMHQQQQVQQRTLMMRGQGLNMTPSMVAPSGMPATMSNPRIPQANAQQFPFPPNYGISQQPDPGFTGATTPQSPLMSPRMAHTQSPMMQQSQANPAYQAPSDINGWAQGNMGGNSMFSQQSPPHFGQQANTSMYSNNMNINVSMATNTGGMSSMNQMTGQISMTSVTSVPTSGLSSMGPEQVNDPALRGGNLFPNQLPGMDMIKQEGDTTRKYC

| SMILES | inhibition [1] | inhibition [2] |
| --- | --- | --- |
| Cc1ccc2nc(-c3cc(N)cc(N)c3)oc2c1 | -8.66% | 38.3% |
| COc1ccc(C(=O)NC2CC3CCCC(C2)N3CC(C)C)cc1 (centres undefined) | 2.31% | -12.2% |
| O=C(Nc1ccnn1C1CCN(C(=O)c2ccc(Cl)cc2)CC1)C1CC1 | -6.97% | -7.33% |
| Cn1nnnc1Sc1ncnc2scc(-c3cccc(C(F)(F)F)c3)c12 | 36.9% (active) | 52.3% (active) |
| O=C(N/N=C/c1coc2ccc(Cl)cc2c1=O)c1ccncc1 | -13.1% | 31.4% |
| Cc1ccc(NC(=O)c2ccc(NC(=O)C3CCCCC3C(=O)O)cc2)cc1 (centres undefined) | -56% | -17.6% |
| COc1cc(OC)cc(C2=Cc3ccc(OC)cc3C(CC(C)=O)N2c2ccc(C#CC3(O)CCCCC3)cc2)c1 (centres undefined) | -2.24% | 19.6% |
| CC(C)N(C(=O)[C@H]1C[C@H](CC(=O)NCCc2ccccn2)C(=O)N2CCc3c([nH]c4cc(-c5ccco5)ccc34)[C@]12C)C(C)C | -4.18% | -6.81% |
| CCN(CC)c1ccc(/C=C/c2cc(-c3ccccc3)c3ccccc3n2)cc1 | -11.2% | -13.1% |
| COc1cccc(-c2nc(-c3ccccn3)no2)c1 | -20.4% | 24.9% |
| Cc1c(CCC(=O)O)c(=O)oc2cc(OCc3ccccc3Br)ccc12 | 19.4% | 20.1% |
| Cc1c(C=O)n(C)n(-c2ccccc2)c1=O | -14.4% | 2.35% |
